From PubChem BioAssay (NCI)
This is part of a sample that, as a whole, favours compounds with a hit. Of some 79,000 tested, about 15% had one in any assay. A number with no mark means an inactive call. Activity calls are given as the source filed them. Rule as the data show it: active = growth inhibition above about 70%; inactive = the rest.

Assays:
[1] = NCI Yeast Anticancer Drug Screen. Data for the rad50 strain (AID 155);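 also: 0% = growth of vehicle-only cultures of the same strain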; settings: S. cerevisiae rad50 strain growth inhibition, hits give high values
Method in brief: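 Genetically altered yeast (DNA repair pathway); compound treatment; growth inhibition vs vehicle ctrl.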

[2] = NCI Yeast Anticancer Drug Screen. Data for the mec2-1 strain (AID 157); settings: S. cerevisiae mec2-1 strain, hits give high values
Method in brief: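 Mutant yeast (mec2-1) grown with compound; growth inhibition relative to vehicle control reported.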

[3] = NCI Yeast Anticancer Drug Screen. Data for the sgs1 mgt1 strain (AID 161);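 also: 0% = growth of cultures given vehicle only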; settings: S. cerevisiae sgs1 mgt1 strain, hits give high values
Method in brief: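 Compounds are added to genetically altered yeast, and growth is compared with cultures given vehicle alone to give percent inhibition.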

[4] = NCI Yeast Anticancer Drug Screen. Data for the cln2 rad14 strain (AID 165);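 also: 0% = growth equal to vehicle treated cultures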; settings: S. cerevisiae cln2 rad14 strain, hits give high values
Method in brief: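 Readout is yeast growth inhibition versus vehicle-treated controls, using a strain with cln2 and rad14 alterations exposed to compound.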

[5] = NCI Yeast Anticancer Drug Screen. Data for the bub3 strain (AID 167); settings: S. cerevisiae bub3 mutant strain, hits give high values
Method in brief: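 Yeast carrying a defined mutation is treated with each compound, and growth is compared with that of vehicle-exposed cells to give inhibition.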

[6] = NCI Yeast Anticancer Drug Screen. Data for the mlh1 rad18 strain (AID 175); settings: S. cerevisiae mlh1 rad18 strain growth inhibition, hits give high values
Method in brief: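 Genetically defined yeast (DNA repair-deficient) exposed to compounds; growth inhibition determined relative to vehicle.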

[7] = at 5.0 µM (retest, dose inferred, filed as 0.5)
[8] = at 50.0 µM (retest, dose inferred, filed as 5.0)

SMILES | growth inhibition [1, 7] | growth inhibition [1, 8] | growth inhibition ([1]; at 50.0 µM) | growth inhibition [2, 7] | growth inhibition [2, 8] | growth inhibition ([2]; at 50.0 µM) | growth inhibition [3, 7] | growth inhibition [3, 8] | growth inhibition ([3]; at 50.0 µM) | growth inhibition [4, 7] | growth inhibition [4, 8] | growth inhibition ([4]; at 50.0 µM) | growth inhibition [5, 7] | growth inhibition [5, 8] | growth inhibition ([5]; at 50.0 µM) | growth inhibition [6, 7] | growth inhibition [6, 8] | growth inhibition ([6]; at 50.0 µM)
COC(=O)[C@@]12OC[C@]34[C@H]([C@@H](O)[C@@H]1O)[C@@]1(C)[C@H](O)C(=O)C=C(C)[C@@H]1C[C@H]3OC(=O)C(OC(C)=O)[C@@H]24 (some centres undefined) | 36% | 98% (active) | 91% (active) | 35% | 98% (active) | 89.3% (active) | 30% | 98% (active) | 87.8% (active) | 43% | 99% (active) | 90.5% (active) | 19% | 98% (active) | 90.5% (active) | 34% | 99% (active) | 90.8% (active)
Cc1ccc(N=C(N)NN=C(c2ccc(Cl)cc2)c2ccc(Cl)cc2)cc1 | 10% | 67% | 65.7% | 4% | 38% | 98.5% (active) | 7% | 35% | 57.6% | 8% | 22% | 98% (active) | 6% | 24% | 97.2% (active) | 5% | 38% | 50.3%
Cc1cc(=O)oc2c(C)c3oc(CBr)cc3cc12 | -11% | 79% (active) | 54.1% | 4% | 67% | 62.7% | -17% | 64% | 69.8% | 32% | 56% | 66.2% | -4% | 67% | 65.4% | -2% | 75% (active) | 63.1%
CN(C(=S)c1ccccc1)c1ccccc1 | -166% | -132% | 97.4% (active) | -45% | -56% | 82% (active) | -63% | -61% | 69.2% | -61% | -65% | 58.7% | -81% | -80% | 96.6% (active) | -150% | -131% | 91.7% (active)
O=c1[nH]ccc(CNC23CC4CC(CC(C4)C2)C3)c1O | 5% | 11% | 49.9% | 10% | 33% | 21.4% | 18% | 67% | 61.9% | 10% | 11% | 39.9% | 7% | 49% | 36.4% | 6% | 38% | 81.5% (active)
Cc1ccnc2c1ccc1c(C)ccnc12 | 10% | 98% (active) | 99% (active) | -17% | 99% (active) | 99.1% (active) | 14% | 99% (active) | 99.2% (active) | -21% | 97% (active) | 98.5% (active) | -25% | 98% (active) | 99.1% (active) | 1% | 98% (active) | 99% (active)
O[C@H]1[C@H]2c3cc4c(cc3CN3CCC(=C[C@@H]1O)[C@H]23)OCO4 | 13% | 98% (active) | 91.5% (active) | 19% | 99% (active) | 93.6% (active) | 23% | 98% (active) | 93.2% (active) | 77% (active) | 98% (active) | 90.7% (active) | 0% | 98% (active) | 91.2% (active) | 26% | 99% (active) | 92.2% (active)
CC(CCNCCC#N)CC(C)(C)C (centres undefined) | 6% | 66% | 76.9% (active) | -4% | 32% | 47.8% | 9% | 43% | 86.2% (active) | 7% | 33% | 48.5% | 7% | 47% | 63% | 12% | 66% | 68.8%
O=[N+]([O-])c1ccc(N=Nc2ccc(O)cc2O)cc1 | 48% | 97% (active) | 98.5% (active) | 24% | 98% (active) | 98.9% (active) | 36% | 98% (active) | 98.3% (active) | -1% | 97% (active) | 90.4% (active) | 45% | 97% (active) | 98.9% (active) | 28% | 97% (active) | 97.7% (active)
O=C1Nc2ccccc2/C1=C\c1ccccn1 | 41% | 76% (active) | 68.7% | 22% | 60% | 30.9% | 34% | 76% (active) | 48.7% | 32% | 38% | 9% | 26% | 68% | 56% | 49% | 86% (active) | 51%
CC(C)OC(=O)c1ccc(NCC2=CC(=O)C=CC2=O)cc1Cl | 53% | 99% (active) | 90.7% (active) | 44% | 100% (active) | 92.5% (active) | 55% | 100% (active) | 91.2% (active) | 61% | 100% (active) | 91.2% (active) | 55% | 100% (active) | 88.9% (active) | 46% | 99% (active) | 91.7% (active)
Oc1c(Cl)cc(Br)cc1Cl | 44% | 95% (active) | 84.7% (active) | 19% | 99% (active) | 92.9% (active) | 11% | 93% (active) | 96.5% (active) | 3% | 99% (active) | 78.5% (active) | 13% | 99% (active) | 89.3% (active) | 12% | 97% (active) | 91.8% (active)
C#CC(NCCC(C)CC(C)(C)C)C(C)C (centres undefined) | -4% | -62% | 83.3% (active) | 2% | -31% | 36.2% | -3% | -22% | 87.7% (active) | -2% | -14% | 21.4% | -14% | -68% | 29.6% | -3% | -43% | 65.2%
CS(=O)(=O)OCCN(CCOS(C)(=O)=O)c1ccc(C=Nc2cccc(Cl)c2)cc1 | 35% | 90% (active) | 92.7% (active) | 40% | 91% (active) | 86.5% (active) | 17% | 74% (active) | 88.8% (active) | 17% | 86% (active) | 71.3% (active) | 1% | 50% | 43% | 70% (active) | 95% (active) | 96.7% (active)
O=S(=O)(O)N=Nc1ccc(O)cc1 | 65% | 98% (active) | 91.5% (active) | 1% | 99% (active) | 94.3% (active) | 17% | 98% (active) | 93.2% (active) | -8% | 98% (active) | 91% (active) | -12% | 98% (active) | 92.8% (active) | 37% | 98% (active) | 91.5% (active)
O=C1c2cccnc2-c2nccc3c2c1nc1cc(Br)ccc13 | 61% | 98% (active) | 88.7% (active) | 44% | 99% (active) | 92.2% (active) | 94% (active) | 98% (active) | 89.9% (active) | 28% | 97% (active) | 88.2% (active) | 88% (active) | 98% (active) | 89.2% (active) | 58% | 98% (active) | 77.2% (active)
CC#Cc1cc2c(cc1O)CC[C@@H]1[C@@H]2CC[C@]2(C)[C@@H](O)CC[C@@H]12 | 39% | 99% (active) | 84.7% (active) | 22% | 100% (active) | 90.3% (active) | 24% | 99% (active) | 88.5% (active) | 20% | 99% (active) | 72.4% (active) | 26% | 99% (active) | 87.7% (active) | 29% | 99% (active) | 93.3% (active)
COC1=CC(=O)c2c(O)c3c(c(O)c2C1=O)C[C@](C)(O)C[C@@H]3O | 27% | 93% (active) | 84.7% (active) | 14% | 94% (active) | 79.8% (active) | 12% | 91% (active) | 85.6% (active) | 0% | 29% | 47.7% | 36% | 93% (active) | 83.8% (active) | 33% | 96% (active) | 84.5% (active)
